According to ChEMBL document CHEMBL3988442, “University of Dundee, Small-Polar-MMV Screening Library” (2021):
Screen size: about 48,000 compounds; about 13,000 (27%) showed an effect of 50% or more. The list shows a part of the results.

What follows are compounds tested on Wolbachia pipientis (assay: Anti-Wolbachia Cell-Based Screen). Conditions: 5 µM.
Type: functional
Set-up: scale not given: in the data most compounds retested in dose-response had high values
With O=C(C1CCCCN1Cc1nc(-c2ccco2)no1)N1CCCC1 (stereo unspecified) the “Percent Effect” value was -6.382%.
In the case of O=C(Nc1ccc2c(c1)OC1(CCCCC1)O2)c1ccc(=O)[nH]n1, the “Percent Effect” value is reported as 13.01%.
In the case of CN(C(=O)CN1CCCc2cc(F)cc(F)c21)c1ccccc1, the “Percent Effect” value is reported as -11.45%.
For COCCN1CCN(CCS(=O)(=O)C(F)(F)F)CC1C (stereo unspecified), the “Percent Effect” value was 6.413%.
In the case of Cc1cnn(CC2CN(c3cnc4ccccc4n3)CCO2)c1 (stereo unspecified), the “Percent Effect” value is reported as -7.583%.
CCCc1cncnc1N1CCC(NCCc2nc(O)cc(O)n2)CC1 was tested, and the “Percent Effect” value was 12.44%.
In the case of CC(C)(O)CN1CC(C)(C)CN(C(=O)CCc2ccccc2)CC1=O, the “Percent Effect” value is reported as 88.99%.
In the case of CN(C)C(=O)CN1C[C@H]2CCN(c3ncccn3)CC[C@H]2S1(=O)=O.O=C(O)C(F)(F)F, the “Percent Effect” value is reported as -3.991%.
With O=C(Nc1cc(C(F)(F)F)ccc1Cl)c1ccc(N2CCOCC2)nn1 the “Percent Effect” value was -2.027%.
With COc1cc(CNC(=O)c2c(C)noc2C(C)C)ccn1 the “Percent Effect” value was 8.071%.
For Cc1noc(CN(C)Cc2cnc(N3CCOCC3)nc2)n1, the “Percent Effect” value was -9.212%.
Cc1cc(C(=O)N2CCCC2CN2CCCC2)no1 (stereo unspecified) was tested, and the “Percent Effect” value was 0.09079%.
In the case of CC(C)CO[C@H]1CN(S(=O)(=O)c2cn(C)cn2)[C@@H]2CCCO[C@H]12.O=C(O)C(F)(F)F, the “Percent Effect” value is reported as -4.682%.
In the case of Cn1cc(CCNCC2CNc3ccnn3C2)cn1 (stereo unspecified), the “Percent Effect” value is reported as -8.259%.
With O=C1CCCCN1CCc1nc(-c2cccnn2)no1 the “Percent Effect” value was 94.65%.
With COc1ccc(-c2c(C)nn3c(=N)c(C#N)n[nH]c23)cc1OC the “Percent Effect” value was 107.4%.
For Cc1cc(OCc2cccc(F)c2)ccc1NC(=O)C(C)NC(N)=O (stereo unspecified), the “Percent Effect” value was -0.2467%.
For CSCCCNC(=O)c1coc(Cn2cnc3ccccc32)n1, the “Percent Effect” value was 7.588%.
In the case of O=C(N1CCCC(n2cncn2)C1)C1(c2ccc(Cl)cc2)CCC1 (stereo unspecified), the “Percent Effect” value is reported as 129.1%.
For CC(C)c1ncc2c(n1)CN(Cc1nc(-c3ccoc3)no1)CC2, the “Percent Effect” value was -5.396%.
With COc1ccc(OC)c(C(=O)Nc2cccnc2-n2cncn2)c1 the “Percent Effect” value was 13.43%.
In the case of Cc1cccc(CN2C[C@@H](F)[C@@H](OCc3nc4ccccc4[nH]3)C2)n1, the “Percent Effect” value is reported as -1.113%.
For Cc1cc(C)c(CNC(=O)N2CCCC2c2cccc(F)c2)c(=O)[nH]1 (stereo unspecified), the “Percent Effect” value was 115.9%.
For COc1ccc(C(=O)N2C[C@@H](C(=O)O)[C@H](c3ccccc3)C2)c(O)c1, the “Percent Effect” value was 5.335%.
For CCc1nc(NS(=O)(=O)c2cc(C)ccc2Br)no1, the “Percent Effect” value was -0.5408%.
With CCC(NC(=O)c1cc(CC(C)C)nn1C)c1cccc(C)n1 (stereo unspecified) the “Percent Effect” value was -23.09%.
With Cc1nn(C)c(C)c1C(=O)NC(C)CC(=O)c1cccs1 (stereo unspecified) the “Percent Effect” value was 89.66%.
COCc1nc2cc(NCc3ccc(CO)o3)ccc2o1 was tested, and the “Percent Effect” value was -0.637%.
In the case of Cc1cc2nc(C(=O)NCc3cccnc3N(C)C)cc(C)n2n1, the “Percent Effect” value is reported as -11.37%.
With COc1ccc2cc(C3CN(C(=O)CCNC(C)=O)CCO3)ccc2c1 (stereo unspecified) the “Percent Effect” value was -5.377%.
Cc1ccc(CNCCOc2ccc(S(C)(=O)=O)cc2)cc1 was tested, and the “Percent Effect” value was 14.5%.
O=C(c1ccco1)N(c1ccc(F)cn1)C1CCOCC1 was tested, and the “Percent Effect” value was 7.992%.
For COCCN1CCC2(CC1)CC(N1CCOCC1)c1ccc(C)cc12.O=C(O)C(F)(F)F.O=C(O)C(F)(F)F (stereo unspecified), the “Percent Effect” value was -12.46%.
With Cc1cccnc1NC(=O)NCc1ccc(N2CCNC(=O)C2)cc1 the “Percent Effect” value was -1.064%.
CCc1nc(CNC2CCCc3c2cnn3CC)cs1 (stereo unspecified) was tested, and the “Percent Effect” value was 1.475%.
Cc1nn(C)c(C)c1CNCc1cccnc1N1CCOCC1 was tested, and the “Percent Effect” value was 117.5%.
With CCc1n[nH]c(C2CN(C(=O)c3ccc4c(c3)CCCC4)CCO2)n1 (stereo unspecified) the “Percent Effect” value was 128.9%.
With CCc1c(C)nc2n(c1=O)CC(C(=O)Nc1ccccc1C)CS2 (stereo unspecified) the “Percent Effect” value was 112.9%.
With COCCN(c1cc(C)nc2nc(C(F)(F)F)nn12)C1CCCC1 the “Percent Effect” value was -0.8248%.
With COC1CCN(C(=O)CC2CCCC2)CC(=O)N(C)c2ccccc21 (stereo unspecified) the “Percent Effect” value was 104.1%.
For c1ccc(-c2cnc(CN3CCCC3Cn3cncn3)o2)cc1 (stereo unspecified), the “Percent Effect” value was -9.309%.
In the case of CCN(Cc1ccoc1)C(=O)NC1CCN(CC2CCCC2)CC1, the “Percent Effect” value is reported as -1.692%.
CC(=O)NC1(C(=O)N2CCCN(c3cccnn3)CC2)CCCCC1 was tested, and the “Percent Effect” value was 1.939%.
For CN(C)Cc1nc(C(C)(C)NC(=O)c2ccc3ccccc3c2)no1, the “Percent Effect” value was -5.67%.
In the case of CC(=O)N1CCN(CCNS(=O)(=O)c2cc(F)ccc2C)CC1, the “Percent Effect” value is reported as 96.01%.
In the case of CN(C)Cc1nnc(C2CCCN(c3nc(C(N)=O)cs3)C2)n1C (stereo unspecified), the “Percent Effect” value is reported as 10.64%.
CCc1nc(CN2CCCC(N(C)Cc3cnn(C)c3)C2)no1 (stereo unspecified) was tested, and the “Percent Effect” value was 10.72%.
In the case of O=C1CC[C@H](C(=O)N(Cc2cccc(Br)c2)C2CC2)N1, the “Percent Effect” value is reported as 5.086%.
For CCCN1Cc2ccccc2CC1C(=O)NC (stereo unspecified), the “Percent Effect” value was -1.794%.
Cc1nn(C)c2nc(N3CCCCC3c3ccc(F)cc3)sc12 (stereo unspecified) was tested, and the “Percent Effect” value was 106.8%.
In the case of COCCN1CCC(NCc2ccc(F)cc2F)C1 (stereo unspecified), the “Percent Effect” value is reported as 87.91%.
O=C(O)C(F)(F)F.c1nc2c(c(-c3ccsc3)n1)CCN(Cc1ccoc1)CC2 was tested, and the “Percent Effect” value was -2.066%.
CN1CCN(c2cc(NC(=O)c3cnccn3)ncn2)CC1 was tested, and the “Percent Effect” value was -2.529%.
With CCN(CC)CC(=O)N1CCN(CCCc2ccncc2)CC1 the “Percent Effect” value was 2.413%.
In the case of Cc1cc(C(=O)N2C[C@@H]3COC[C@]3(CN(C)C)C2)sc1C.O=C(O)C(F)(F)F, the “Percent Effect” value is reported as -22.46%.
In the case of Cc1nc([C@H]2C[C@@H]3CCN(Cc4ccc5c(c4)OCO5)C[C@H]3O2)no1, the “Percent Effect” value is reported as -27.54%.
Cc1ccc(C(=O)Nc2cc(C(N)=O)ccc2N2CCCCC2)cc1F was tested, and the “Percent Effect” value was -3.619%.
For Cc1n[nH]c(C2CN(CC(=O)NCCc3ccsc3)CCO2)n1 (stereo unspecified), the “Percent Effect” value was -13.37%.
In the case of CCN1CCCC(C)(C(=O)NCCCc2nc(C)cs2)C1 (stereo unspecified), the “Percent Effect” value is reported as -10.41%.
With N#CCSCCCN1CCC(C(=O)N2CCCCCC2)CC1 the “Percent Effect” value was 2.389%.
With CCOC(=O)NCC(=O)Nc1nc2ccccc2n1C(C)(C)C the “Percent Effect” value was 17.02%.
For N#Cc1cccc(C(=O)N2CCC(Nc3cccnn3)CC2)c1, the “Percent Effect” value was 94.09%.
Cc1cccc(C(C(=O)NCCn2cccc2)N(C)C)c1 (stereo unspecified) was tested, and the “Percent Effect” value was -2.901%.
For O=C1NCCO[C@H]2CN(C(=O)Cc3cccs3)CC[C@@H]12, the “Percent Effect” value was -57.9%.
COc1ncccc1C(=O)NC1(c2cccc(F)c2)CCOCC1 was tested, and the “Percent Effect” value was 0.9313%.
For O=C(NCC1(N2CCOCC2)CCSC1)Nc1ccc(F)cc1 (stereo unspecified), the “Percent Effect” value was -9.419%.
Cc1c(Cl)cc(C(=O)N(CCO)Cc2nccn2C)cc1Cl was tested, and the “Percent Effect” value was -0.9396%.
With CNC(=O)[C@H]1C[C@@H]2CN(Cc3ccc(C)cc3)C[C@H]1O2.O=C(O)C(F)(F)F the “Percent Effect” value was 103.7%.
For O=C(CNC(=O)Nc1c(F)cc(F)cc1-c1ccccc1)NC1CC1, the “Percent Effect” value was 131.5%.
In the case of COC(=O)c1cc(C(=O)N2CCCCCC2)n(-c2ccccc2)n1, the “Percent Effect” value is reported as -9.69%.
For CCN1C[C@@H]2CN(C(=O)c3cccn3C)C[C@@H]2C1=O, the “Percent Effect” value was -32.3%.
For O=c1[nH]c(-c2ccc(F)cc2)nc2c1CCNC2, the “Percent Effect” value was -26.62%.
In the case of COCC1CC2(CCN(S(=O)(=O)C3CC3)CC2)CN1c1ncccn1.O=C(O)C(F)(F)F (stereo unspecified), the “Percent Effect” value is reported as -3.839%.
With CSCc1nc(CNC(=O)C2CCCN(CC(N)=O)C2)cs1 (stereo unspecified) the “Percent Effect” value was -6.144%.
Cc1cc(C)n(CC2CCCCN2CC(=O)Nc2cccnc2)n1 (stereo unspecified) was tested, and the “Percent Effect” value was -5.388%.
For Cc1ccccc1CN1CCOC(c2nccc(CN(C)C)n2)C1 (stereo unspecified), the “Percent Effect” value was 127.2%.
For Nc1cc(-c2cccc3ccnn23)ccn1, the “Percent Effect” value was -7.377%.
In the case of CC1CCc2nc(O)c(C(=O)NCCc3cccs3)cc2C1 (stereo unspecified), the “Percent Effect” value is reported as -7.543%.
CC1(C)CNC(=O)CN(C(=O)CCc2ccccc2)C1 was tested, and the “Percent Effect” value was 92.84%.
In the case of Cc1cnc(N2CCCC(O)C2)nc1-c1ccnn1C (stereo unspecified), the “Percent Effect” value is reported as -3.995%.
In the case of Cc1ccc(CN2CCCC3(CCC(=O)N3)CC2)s1.O=C(O)C(F)(F)F (stereo unspecified), the “Percent Effect” value is reported as 3.95%.
For CC(C)N1CCO[C@@H]2CN(C(=O)Cc3cccs3)CC[C@@H]2C1.O=C(O)C(F)(F)F, the “Percent Effect” value was 111.3%.
With O=C(NCCc1cc(=O)[nH]cn1)c1[nH]nc2c1CCCC2 the “Percent Effect” value was -3.827%.
O=C(Cn1nc2c(cc1=O)CCCC2)NC(Cc1ccccc1)C(=O)O (stereo unspecified) was tested, and the “Percent Effect” value was 101%.
With Cc1cc(C)c2c(N3CCC(O)(Cn4ccnc4)CC3)ncnc2n1 the “Percent Effect” value was 6.34%.
With CC(C)c1nnc2n1CCN(CCC(=O)Nc1sccc1C#N)C2 the “Percent Effect” value was 103.7%.
For O=C(NCc1ccco1)N1CCCCC1c1nc(-c2ccncc2)no1 (stereo unspecified), the “Percent Effect” value was 87.86%.
For O=C(c1ccc(=O)[nH]c1)N1CCc2c(nc(-c3cccnc3)[nH]c2=O)C1, the “Percent Effect” value was 3.404%.
O=C(NCC1Cn2nnc(-c3ccsc3)c2CO1)N1CCCC1 (stereo unspecified) was tested, and the “Percent Effect” value was -5.299%.
With COC(=O)N1CCN(c2ncnc3nc(C)cc(C)c23)CC1 the “Percent Effect” value was 98.52%.
With COc1ccc(C(=O)N(C)Cc2nnc3ccccn23)cc1 the “Percent Effect” value was 104.5%.
With O=C(O)C(F)(F)F.O=C(O)C(F)(F)F.O=C1CCC2(CCN(Cc3ccc(F)cc3)CC2)N1CCN1CCCC1 the “Percent Effect” value was 100.3%.
For Cc1ccc(N2N=C(C(=O)O)S(=O)(=O)c3cccnc32)cc1, the “Percent Effect” value was 88.09%.
Cc1cc(Br)c(O)c(-c2nc(N3CCCCC3)sc2C)c1 was tested, and the “Percent Effect” value was 122.7%.
For CCc1cnc2c(c1Nc1ccccc1OC)c(=O)n(C)c(=O)n2C, the “Percent Effect” value was 117.3%.
With COc1c(F)cc(NC(=O)N2CCC(CSC)C2)cc1F (stereo unspecified) the “Percent Effect” value was -4.081%.
